Compound activity as filed in PubChem BioAssay.
NS1 function inh = influenza NS1 inhibition; 0.4% of 270,000 active; AID 2326; Potency, µM (top dose mostly 46.1 µM), without a hit: top-dose activity, positive = more growth; calls by dose curve; further: potency means the concentration at half of the fitted maximal effect; actives are rising curves; nearly all actives have a fitted effect of over 50% in size
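Read-out: OD600 growth recovery of NS1-expressing budding yeast. Cells grown overnight at 30C in -URA glucose medium, washed, resuspended and diluted 1:100 in 2% galactose assay medium, pH 6.0. Same strain lacking NS1 served as positive control.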
Pf growth 96h = inhibits malaria parasite growth, 96 h; 6.9% of 320,000 active; Potency, µM (highest dose often 28.7 µM), inactives show at the highest dose activity change, negative = inhibition, actives largely listed as inhibitors; P. falciparum luciferase reporter growth, 96 h; AID 504834; further: potency means the concentration at half of the fitted maximal effect; on the % scale 0 is the no-effect control and ±100 the full control effect
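Compounds incubated with erythrocytes infected by luciferase-expressing P. falciparum (2% hematocrit, 0.05% parasitemia final) for 96 hours, 37 C in 5% CO2. Growth inhibition scored as decreased luciferase luminescence.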
CHX counter = affects cycloheximide protein synthesis inhibition readout, counter-screen; cell reporter, cycloheximide protein synthesis inhibition counterscreen; max response, %; 12% of 300,000 active; AID 2314; in the data active means max response mostly above about 13%, no sharp cut-off; inactive means mostly below about 14%; further: read at 38.3 µM for the half of the compounds with a filed dose; 0% is about no effect
Shiga inhibitor = Shiga toxin inhibition. inhibition, % at 38.7 µM. Vero cells, Shiga toxin protein synthesis inhibition reporter. 9.2% of 290,000 active; in the data active means inhibition mostly above about 28%, no sharp cut-off; inactive means mostly below about 43%; further: 0% is about no effect
Pf growth 48h = P. falciparum growth inhibition at 48 hours (one generation); P. falciparum luciferase growth in erythrocytes, 48 h; 5.9% of 310,000 active; Potency, µM (highest dose often 28.7 µM), inactives show top-dose activity change, negative = inhibition, usual class: inhibitors; further: potency means the concentration at half of the fitted maximal effect; on the % scale 0 is the no-effect control and ±100 the full control effect
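Here the parasites carry a stable luciferase gene and grow inside erythrocytes in Albumax-based RPMI medium with compound for one erythrocytic cycle. Activity is scored as loss of luminescent signal.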
SARS PLpro yeast = blocks SARS-CoV papain-like protease in a yeast assay. S. cerevisiae expressing SARS-CoV PLpro, growth rescue. Potency, µM (doses to about 32.9 µM), without a hit: at the top dose activity, positive = growth rescue, most hits filed as activators. 0.19% of 330,000 active. AID 485353; calls by dose curve; further: potency means the concentration at half of the fitted maximal effect; 0% is about no effect; nearly all actives have a fitted effect of over 55% in size
* marks the source's active call; other numbers are inactive results; ? = inconclusive; . = not tested or not shown; [ ] = another dose, or the depositor's remark. A selection: hits, their analogues and other compounds. The true share with any hit is near 21%. Unless noted, the call rests on the fitted dose curve; in most records, active means well fitted inhibition curve with a large enough effect; inconclusive means small, poorly fitted or top-dose-only effect, or another doubt; inactive means no such curve, though single readings can be large or run the other way.

SMILES	NS1 function inh	Pf growth 96h	CHX counter	Shiga inhibitor	Pf growth 48h	SARS PLpro yeast
CC(C)C[C@H](NC(=O)C1CC(=O)N(c2ccc3c(c2)OCCO3)C1)C(=O)N1CCCCC1 (stereo partly drawn)	-1%	-17%	1	-5	?	-5%
c1ccc(NC2=NCCN2CC2CCCCCC2)cc1	.	?	.	.	?	-1%
CCNc1nc(NC(C)C)nc(N(C#N)C(C)C(=O)N(CC)CC)n1 (stereo not drawn)	0%	-25%	1	-1	-15%	0%
Cc1noc(NS(=O)(=O)c2ccc(NC(=O)C(F)(F)F)cc2)c1C	18%	-18%	-2	8	2%	1%
O=C(Nc1cc(=O)[nH]c(=O)[nH]1)c1cc(Cl)ccc1Cl	-8%	44%	2	16	32%	?
Cc1ccc2cc3cc(C(=O)NCCC(C)C)oc3nc2c1	?	?	-2	-17	10µM*	-1%
N/C(=N\NC(=O)c1cccs1)c1cc2cc(Cl)ccc2oc1=O	8%	46%	36*	49*	32%	0%
CC(C)N(Cc1ccccc1)C(=O)/C=C/c1ccccc1[N+](=O)[O-]	-1%	-4%	-2	-16	10µM*	0%
O=C(CSc1ccc2nnc(-c3ccccc3)n2n1)N1CCCCC1	0%	.	.	.	.	.
CC(Nc1nc(-c2ccc3c(c2)NC(=O)CO3)cs1)c1ccccc1 (stereo not drawn)	5%	?	18*	41	2%	0%
N#CC1=C(N)N2C(=C(C#N)C13CCCC3)Nc1ccccc12	7%	?	8.8*	51*	6%	-1%
CN1/C(=C\C=N\O)C(C)(C)c2ccccc21	.	-9%	-2	50	16%	-5%
COc1cc(Cl)ccc1OCc1cc(C(=O)N(C)CCc2cnn(C)c2)no1	-7%	?	64*	115*	17%	0%
CCCCCCC(=O)N1C/C=C\C(c2ccc(OC)cc2)N(Cc2ccc(F)cc2)C(=O)C1Cc1ccccc1 (stereo not drawn)	.	.	12	17	.	.
Cc1ccc2c(c1C)OC(=O)CC2c1ccccc1 (stereo not drawn)	-15%	?	-1	-7	3%	-1%
NC(=O)c1ccc2c(=O)n3c(-c4cccs4)csc3nc2c1	4%	33%	25*	32*	49%	4%
O=C1C[C@H](c2ccc3ccccc3c2)N1S(=O)(=O)c1ccccc1[N+](=O)[O-]	.	.	15	-5	.	.
COc1ccccc1N1CCN(/N=C/c2cccc(Cl)c2)CC1	-13%	?	38*	151*	110%	7%
O[C@@H]1[C@@H]2O[P@@](O)(=S)OC[C@H]2O[C@H]1n1cnc2cc(Cl)c(Cl)cc21	.	.	-4	-5	.	.
CCCn1c(N)c(C(=O)CSc2nnnn2-c2ccc(O)cc2)c(=O)n(C)c1=O	5%	?	-1	-14	.	-2%
CCN(CC)C(=O)Oc1ccc(Br)c2ccccc12	-24%	?	1	-5	-26%	15%
O=c1/c(=C\c2cccc(O)c2)sc2nc(-c3ccccc3)c(-c3ccccc3)n12	-6%	47%	-6	-3	-4%	-2%
CC(=O)NC1=NN(C(C)=O)C(c2ccccn2)S1 (stereo not drawn)	2%	218%	1	-5	14%	1%
Cc1ccc(S(=O)(=O)NCc2nc(-c3ccccc3)no2)cc1	-10%	31%	-1	-4	-1%	-10%
CCCCC(C(=O)NC1CCCC1)N(C(=O)c1snc(C(N)=O)c1N)c1ccc(F)cc1 (stereo not drawn)	8%	5.9µM*	-4	-11	?	-4%
SMILES	NS1 function inh	Pf growth 96h	CHX counter	Shiga inhibitor	Pf growth 48h	SARS PLpro yeast
COc1cccc(-c2csc(N3CCN(C(=O)NC45CC6CC(CC(C6)C4)C5)CC3)n2)c1	?	-24%	1	8	12µM*	-5%
CNC(=S)N1CCN(c2nc(-c3ccc(Cl)cc3)cs2)CC1	15%	7.4µM*	16*	21	?	-3%
Cc1cc(NC(=O)CSc2ccc(F)cc2)no1	.	-13%	11	30	12%	2%
C/C(=N\Nc1ccc([N+](=O)[O-])cc1)c1ccc(O)cc1	.	115%	37*	45*	43%	-20%
Cc1cc(C(=O)O/N=C(\N)c2ccc(C(C)(C)C)cc2)no1	1%	463%	33*	42*	362%	-1%
OC[C@H]1O[C@@H](Oc2cc(O)cc(/C=C/c3ccc(O)cc3)c2)[C@H](O)[C@@H](O)[C@@H]1O	.	.	27*	95*	.	1%
